Rows were chosen to be rich in hits. Some 9.5% of all compounds tested hit in one or more screens of this group.
NS1 inh – qHTS Assay for Inhibitors of Influenza NS1 Protein Function | Potency, µM (highest dose often 46.1 µM), for the others: top-dose activity, positive = more growth | 0.4% of 270,000 active | AID 2326, 2010; further: actives are rising curves; nearly all actives have a fitted effect of over 50% in size
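Growth recovery, yeast-based: influenza A NS1 expressed in S. cerevisiae causes slow growth, and suppressors are detected by OD600. The parent strain without NS1 is used as positive control.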
RE007 growth inh – qHTS Assay for Inhibitors of the HIV-1 protein Vpr. 0.21% of 360,000 active. AID 651644, 2012. S. pombe RE007 Vpr strain, BacTiter-Glo ATP luminescence, 24 h. Potency, µM (titrated, usually from 92.2 µM), without a hit: top-dose activity change, negative = less growth, usual class: inhibitors; active means well fitted falling curve with a large enough effect; inconclusive means small, poorly fitted or top-dose-only effect; inactive means no such curve, though single readings can be large or run the other way; further: on the % scale 0 is the no-effect control and ±100 the full control effect; nearly all actives have a fitted effect of over 50% in size
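Fission yeast RE007 carrying one integrated HIV-1 vpr copy, seeded at OD 0.01 in PMG+AL medium with 23 nL pinned compound. Grown 24 h at 30 degrees; viability read by BacTiter-Glo luminescence after 5 min.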
Pf growth 48h – Primary qHTS for delayed death inhibitors of the malarial parasite plastid, 48 hour incubation | Potency, µM (highest dose often 28.7 µM), inactives show at the highest dose activity change, negative = inhibition, most hits filed as inhibitors | AID 504832, 2011 | 5.9% of 310,000 active | P. falciparum luciferase growth in erythrocytes, 48 h; active means well fitted inhibition curve with a large enough effect; inconclusive means small, poorly fitted or top-dose-only effect, or another doubt; inactive means no such curve, though single readings can be large or run the other way; further: on the % scale 0 is the no-effect control and ±100 the full control effect
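A one-generation exposure of luciferase-tagged malaria parasites in RPMI 1640/Albumax erythrocyte culture, 37 C and 5% CO2. Inhibition is inferred from decreased luminescence after adding detection reagent.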
Pf growth 96h – Primary qHTS for delayed death inhibitors of the malarial parasite plastid, 96 hour incubation | 6.9% of 320,000 active | P. falciparum luciferase reporter growth, 96 h | Potency, µM (titrated, usually from 28.7 µM), for the others: at the highest dose activity change, negative = inhibition, actives largely listed as inhibitors | AID 504834, 2011; active means well fitted inhibition curve with a large enough effect; inconclusive means small, poorly fitted or top-dose-only effect, or another doubt; inactive means no such curve, though single readings can be large or run the other way; further: on the % scale 0 is the no-effect control and ±100 the full control effect
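Infected RBCs, 2% Hct / 0.05% parasitemia final; luciferase-reporter P. falciparum; cpd 96 h, 37 C, 5% CO2; luciferase detection reagent; luminescence.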
SARS PLpro yeast – qHTS of Yeast-based Assay for SARS-CoV PLP; Potency, µM (doses to about 32.9 µM), without a hit: top-dose activity, positive = growth rescue, hits mostly activators; 0.19% of 330,000 active; S. cerevisiae expressing SARS-CoV PLpro, growth rescue; further: 0% is about no effect; nearly all actives have a fitted effect of over 55% in size
* = called active by the depositor; ? = inconclusive; . = no result shown; [ ] = dose if it differs, or a comment. Unless noted, the call rests on the fitted dose curve. Potency means the concentration at half of the fitted maximal effect.

SMILES	NS1 inh	RE007 growth inh	Pf growth 48h	Pf growth 96h	SARS PLpro yeast
O=C(CCNS(=O)(=O)c1ccc2[nH]c(=O)oc2c1)NCc1ccccc1	-2.0%	3.4%	7.1%	11.7µM*	2.9%
CCOC(=O)/C=c1\s/c(=C\c2ccc(-c3ccccc3)cc2)c(=O)n1CC(=O)NCc1ccc2c(c1)OCO2	11.2µM*	.	-15.5%	?	-16.9%
N#Cc1ccccc1S(=O)(=O)N1CCC(C(=O)NCc2ccccc2CN2CCCC2)CC1	.	6.8%	?	6.57µM*	-1.0%
CCCCC1CCC(C(=O)N(CCC(C)C)c2c(N)n(CCCC)c(=O)[nH]c2=O)CC1 (stereo unspecified)	.	5.4%	.	.	.
COc1ccc(C2CC(C(F)(F)F)n3nc(C(=O)N(C)Cc4cn(C)nc4C)c(Cl)c3N2)cc1 (stereo unspecified)	-5.9%	2.8%	14.7µM*	0.0%	-0.3%
COc1ccccc1/C=C/C(=O)NCC(=O)N/N=C/c1cccnc1	7.7%	-3.0%	10.6%	1.9%	9.8%
CC(Sc1nc(N2CCOCC2)c2c(c1C#N)CC(C)(C)OC2)C(=O)Nc1ccccc1 (stereo unspecified)	-1.7%	13.0%	13.1µM*	.	16.0%
N#Cc1cnc(SCC(=O)c2ccccc2)nc1N	?	1.7%	10.4µM*	.	-0.1%
Cc1nnc(NC(=O)C2CCN(S(=O)(=O)c3ccc(F)c(Cl)c3)CC2)o1	.	12.1%	6.57µM*	14.7µM*	-15.4%
CC1=C(C(=O)Nc2ccccc2C)C(c2ccc(C)o2)n2c(s/c(=C/c3ccccc3)c2=O)=N1 (stereo unspecified)	6.6%	1.8%	2.94µM*	.	-2.5%
Cc1cc(C=O)c(C)n1-c1ccc(N2CCOCC2)c([N+](=O)[O-])c1	.	1.9%	-10.8%	4.9%	-1.1%
CC(C)(C)C(=O)O/N=C(\N)Cc1ccc(-c2csnn2)cc1	-3.5%	-1.6%	?	0.0%	1.4%
Cn1c2ccccc2c(=O)c2ccc(NCCc3cccs3)cc21	.	-0.6%	.	.	3.0%
COc1ccc(CCn2c(-c3ccco3)nc3oc4ccccc4c(=O)c3c2=O)cc1	-0.7%	.	.	.	.
CCOC(=O)C1CCCN(C(=O)c2cc(S(=O)(=O)N3CCCCC3)c[nH]2)C1 (stereo unspecified)	1.7%	-9.3%	14.1%	59.2%	4.8%
CCOc1ccc(-c2cc(C(=O)NCCCN3CCCC3)c3ccccc3n2)cc1	1.0%	-0.8%	11.7µM*	-7.0%	0.7%
COC(=O)C(C)Sc1nnc(Cc2cc(=O)[nH]c(=O)[nH]2)n1-c1ccc(OC)cc1 (stereo unspecified)	-2.8%	13.4%	.	0.828µM*	-2.2%
O=C(N/N=C/c1sc(N2CCOCC2)nc1-c1ccccc1)c1cccc(S(=O)(=O)N2CCOCC2)c1	14.5%	10.4%	1.85µM*	2.08µM*	0.4%
COc1ccccc1C(=O)NNC(=O)c1ccc(Br)cc1	-1.6%	-26.7%	23.3%	12.4%	0.6%
CCC(C)CCN1C(N(C)C)=NC[C@@H]1CC(C)C (stereo partly specified)	.	-13.3%	13.1µM*	?	0.0%
COc1ccc2[nH]c(=O)c(CN(CCCN(C)C)C(=O)Nc3ccc(F)cc3)cc2c1	?	6.4%	13.1µM*	53.8%	-1.7%
O=C(NNC(=O)C12CC3CC(CC(C3)C1)C2)c1ccccn1	4.9%	?	4.15µM*	4.15µM*	2.7%
O=c1cc(-c2ccc(O)cc2)oc2cc(O[C@@H]3O[C@H](CO)[C@@H](O)[C@H](O)[C@H]3O[C@@H]3OC[C@](O)(CO)[C@H]3O)cc(O)c12	-13.9%	4.8%	10.4µM*	?	-9.7%
Fc1cccc(Cl)c1CNCCCSc1ncccn1	3.5%	-7.8%	-10.8%	13.1µM*	13.8%
CC[C@]12c3[nH]c4ccccc4c3CCN1C(=O)C(CC(=O)NCCCN(C)C)C[C@@H]2C(=O)N1CCN(C(=O)C2CC2)CC1 (stereo partly specified)	.	8.1%	.	.	0.3%
SMILES	NS1 inh	RE007 growth inh	Pf growth 48h	Pf growth 96h	SARS PLpro yeast
c1ccc2c(c1)Sc1ccccc1N2C[C@H]1CN2CCC1CC2	-4.1%	.	.	.	.
CC(NC(=O)c1cc(-c2ccncc2)nc2ccc(Br)cc12)C1CCCO1 (stereo unspecified)	-20.3%	-13.9%	?	?	2.7%
O=C1Cc2cc(O)ccc2O1	.	27.3%	.	.	.
O=C(Nc1ccncc1)Nc1ccc(Cl)cc1Cl	-9.8%	1.4%	1.65µM*	-4.2%	6.0%
Cc1ccc(-n2c(-c3ccccc3)c[n+]3c2CCc2ccccc2-3)c(C)c1	-4.3%	-15.8%	0.928µM*	0.0%	-7.5%
C/C(=N/O)c1cccc(N2Cc3ccccc3C2)c1	9.4%	1.3%	13.1µM*	?	-0.6%
CC1=C(C(=O)N2CCOCC2)CC(CC(=O)NCCc2ccccn2)C(=O)N1CCCN1CCCC1=O (stereo unspecified)	.	-2.8%	.	.	.
Cc1ccc(C(=O)OCn2ncc(Cl)c(Cl)c2=O)cc1	-203.1%	50.1µM*	?	?	-36.8%
CCCCn1c(N)c(N(CC(C)C)C(=O)c2cc(-c3ccc(OC)cc3)nc3ccccc23)c(=O)[nH]c1=O	.	1.6%	.	.	.
COc1cccc(-n2sc3c(c2=S)-c2cc(OC)ccc2NC3(C)C)c1	17.4%	116.5%	?	?	2.8%
COc1ccc(NC(=O)CN(c2ccc(C)cc2)S(=O)(=O)c2c(C)nn(C)c2C)cc1	-1.1%	13.9%	?	-2.1%	-4.3%
Cc1nc2c(=O)n(C)c(=O)nc-2n(C)n1	-42.6%	?	0.329µM*	-9.4%	-62.3%
CC1CC(C)CN(CCCNC(=O)COc2cc(=O)n(C)c3ccccc23)C1 (stereo unspecified)	-4.5%	13.2%	10.4µM*	-5.3%	-15.1%
CCN1C(=O)/C(=C\N(C(C)=O)c2ccccc2)OC1=S	-16.2%	1.4%	31.9%	11.7µM*	-57.9%
Oc1ccccc1/C=N/Nc1nccnc1Cl	-186.4%	?	.	-11.2%	-33.2%
CCNC(=S)N(Cc1ccc2c(c1)OCO2)C1CC(=O)N(c2ccc(OC)cc2)C1=O (stereo unspecified)	4.6%	-2.0%	?	?	7.2%
Cc1c(CCC(=O)NCCCn2ccnc2)c(=O)oc2c(C)c3occ(C(C)(C)C)c3cc12	-14.2%	6.1%	?	9.28µM*	-1.0%
C/C(=N\NC(=O)Cc1ccccc1)c1cccnc1	12.4%	13.6%	4.4%	-9.4%	27.8%
Cc1ccc(NC(=O)CCS(=O)(=O)c2cccc3nonc23)cc1	.	1.8%	0.9%	18.6%	-2.4%
CCN(CC)C(=O)CSc1nc(O)c(Cc2ccc(OC)cc2)c(=O)[nH]1	21.0%	5.8%	-5.8%	9.8%	5.8%
Cc1ccc(C)c(NC(=S)Nc2cccc3cnccc23)c1	-3.4%	?	?	9.28µM*	-2.2%
COc1ccc(S(=O)(=O)N(C)CC(=O)N2CCCCCC2)cc1OC	-0.9%	-3.6%	-4.3%	9.28µM*	3.0%
COC(=O)c1ccccc1C(=O)N1CCC(CCC(=O)NC2CC2)CC1	-5.4%	-2.0%	-16.7%	?	-6.1%
Cc1ccc(S(=O)(=O)C=CS(=O)(=O)c2ccc(C)cc2)cc1	.	1.41µM*	.	.	.

Bioassay records as filed in PubChem BioAssay.
